About 100 (0.1%) of roughly 96,000 compounds were called active. Only a selection was taken, and actives are over-represented in it overall. Results with a measured potency or affinity are listed apart. Values without a mark were called inactive.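 The calls were made as follows: active = displacement above 50% at 20 µM plus a fluorescence interference ratio under 1.5; inactive = the rest.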
What follows are compounds tested against Bcl-2-like protein 10 (Homo sapiens) (UniProt Q9HD36) (assay: displacers of TR3 peptide from Bcl-B, primary screen, selectivity assay for Bfl-1 inhibitor project, biochemical, fluorescence polarization, FITC-TR3 peptide (AID 748;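 also: plate controls were wells without compound for no effect and wells lacking Bcl-B protein for full effect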)). Conditions: FP displacement of FITC-TR3 peptide from Bcl-B; at 20 µM; hits give high values.

SMILES | displacement
Cc1ccc(NC(=O)CSc2nnc(-c3ccc(S(=O)(=O)N4CCOCC4)cc3)n2C)cc1 | 0.6%
O=C(CC1C(=O)OCN1C(=O)OCc1ccccc1)OCC(=O)c1ccccc1 (configuration not stated) | -0.3%
Cc1cccc(N(C)S(=O)(=O)c2ccc3c(c2)CCC(=O)N3)c1 | -24.5%
COc1ccccc1-n1nnnc1SCc1cc2c(cc1Br)OCO2 | 2.6%
Cc1c(N(C(=O)c2cc(=O)[nH]c3ccccc23)C(C)C)c(=O)n(-c2ccccc2)n1C | -10%
CC(=O)N1N=C(c2ccc3nccnc3c2)CC1c1ccccc1 (configuration not stated) | 6%
O=C1c2sc3nc4ccccc4n3c2C(=O)N1c1ccccc1Cl | 0.8%
CC(=O)NC12CC3CC(C1)CC(C(=O)OCC(=O)Nc1ncc(Cl)cc1Cl)(C3)C2 | 40.7%
COCCn1c(SCC(=O)Nc2ccc(Cl)cn2)nc2ccccc21 | -17%
O=C(Cc1ccc(Cl)cc1)Nc1ccc(N2CCCC2)cc1 | -84%
COc1ccc(CNCC(O)(c2ccccc2)c2ccc(Cl)cc2)cc1 (configuration not stated) | -0.9%
O=C(CCS(=O)(=O)c1ccc(Br)cc1)N1CCN(Cc2ccccc2)CC1 | -5%
COc1cc(-c2nnc(SCc3ccccc3Cl)o2)cc(OC)c1OC | -2.8%
O=C(O)C1Nc2c(C(=O)N3CCOCC3)cccc2C2C=CCC12 (configuration not stated) | 28.7%
O=C1NCCCc2nc(Oc3ccccc3)sc21 | 1.4%
Cc1csc(NC(=O)CSc2nnc(Cn3c(=O)sc4ccccc43)n2-c2ccccc2)n1 | -8.5%
Cc1ccc2c(c1)c1c3n2CCN(C(=O)CN2CCN(C)CC2)C3CCC1 (configuration not stated) | 15.1%
Cc1ccc(C)c(NC(=O)C2C(c3ccccc3)C2(Cl)Cl)c1 (configuration not stated) | -7.6%
CN1CCN(CCCNC(=O)C2CCN(c3nnc(-n4cccc4)s3)CC2)CC1 | 8.6%
Cc1cccc(Nc2nc(N)nc(CN3CCN(Cc4ccc5c(c4)OCO5)CC3)n2)c1 | -2.8%
COc1ccc(CC(=O)OCC(=O)Nc2ncc(Cl)cc2Cl)cc1OC | 3%
Cc1cc(C)nc(/N=C(\N)C2=C(O)CC(C)(C)CC2=O)n1 | -12.3%
CC(=O)N1CCn2c3c(c(=O)c4cc(C)ccc42)CCC31 (configuration not stated) | 4.4%
O=C(NCc1ccco1)c1cc(-c2ccc(F)cc2)on1 | 1.1%
CCOC(=O)c1[nH]c(C(=O)O)c(CCN(CC)CC)c1C | 0.1%

SMILES | displacement
CCc1cc(C(=O)Cc2cnn(-c3ccccc3)c2)c(O)cc1O | -5.9%
CCCOc1ccc(Cc2nn3c(=O)/c(=C/c4ccco4)sc3nc2=O)cc1 | -5.7%
COc1ccc2nc(COC(=O)c3ccco3)c(C(C)=O)[n+]([O-])c2c1 | 10.7%
Cc1ccc(/C=N/NC(=O)c2cccs2)cc1[N+](=O)[O-] | -1.9%
CC1(C)Cc2nc3nc(SCC(=O)NCc4ccccc4)n(-c4ccccc4)c(=O)c3cc2CO1 | -3.5%
COc1ccc(Cl)cc1C(=O)Nc1ccc(S(=O)(=O)N2CCCC2)cc1 | -12.1%
Cc1cc(=O)oc2ccc(OCC(=O)N3CCC(C)CC3)cc12 | -6.2%
CCn1c2ccccc2c2nnc(SCc3cc(=O)n4ccsc4n3)nc21 | -0.4%
Cc1nn(Cc2cccc(C(=O)Nc3ccn(Cc4ccccc4)n3)c2)c(C)c1[N+](=O)[O-] | 3.7%
Cc1cc(C)cc(CC2CC(=O)N(c3ccc(Cl)cn3)C2=O)c1 (configuration not stated) | -1%
CCCN=C(C)c1c(-c2ccccc2)[nH]n(-c2nc3ccccc3s2)c1=O | -6.3%
Cn1c(C(C#N)C(=O)c2sc3ccccc3c2Cl)nc2ccccc21 (configuration not stated) | -2.9%
CC(=O)c1c(C)[nH]c(C(=O)Nc2c(C)n(C)n(-c3ccccc3)c2=O)c1C | 1%
Cc1nn(-c2ccccn2)c2c1-c1nc(N)ncc1CC2 | 6%
c1ccc(CSc2n[nH]c(-c3ccco3)n2)cc1 | -8.3%
CCCn1c(CCC(=O)O)ccc1-c1cccs1 | 2.8%
NC(=O)Cn1c(=O)n(CCCC(=O)NC2CCN(Cc3ccccc3)CC2)c(=O)c2ccccc21 | 4.2%
Cc1nnc(SCCn2c(N3CCC(C)CC3)nc3c2c(=O)[nH]c(=O)n3C)s1 | -6.3%
Cc1cccc(C)c1NC(=O)CSc1nnc(-c2ccco2)c(-c2ccco2)n1 | -4.1%
NC(=O)c1cc(N)ccc1N1CCCC1 | 7.2%
O=C(O)c1cc2c([nH]c1=O)CCCC2 | -1%
O=C1c2ccccc2C(=O)C12Cc1ccccc1N1CCN(c3ccccc3)CC12 (configuration not stated) | -0.1%
O=C(Nc1ccc(N2CCCCC2)cc1)c1cccnc1Cl | -16.3%
CCOC(=O)c1cnc(-n2nc(C)cc2C)nc1Nc1ccc(OC)cc1 | 0.6%
O=C(Nc1cccc(C(F)(F)F)c1)c1ccc2nc(-c3ccco3)c(-c3ccco3)nc2c1 | 19.6%

SMILES | displacement
O=C(O)Cc1coc(-c2ccc(F)cc2)n1 | -15.2%
O=C(NCc1ccncc1)C1CCCCC1 | -9%
O=C(CSc1nnc2c3ccccc3c3ccccc3c2n1)Nc1ccccc1 | -29.6%
CCc1nnc(SCC(=O)Nc2ccccc2)nc1CC | -1.5%
CCC(=O)c1cc(-c2nc3ccccc3n2C)n(C)c1 | 3.7%
COc1cccc(NC(=O)C(NC2CCCC2)c2ccccc2)c1 (configuration not stated) | 2.1%
O=C(Nc1nc(-c2ccccn2)cs1)C1CC1 | -5.8%
NC(=O)c1cc(Cc2ccccc2)sc1NC(=O)c1ccco1 | 0%
N/C(COc1ccc(F)cc1)=N\NC(=O)c1cccnc1Oc1ccccc1 | 12.1%
CCCn1c(CN2CCN(C(=O)c3ccco3)CC2)nc2c1c(=O)n(C)c(=O)n2C | -3.6%
O=C1CC(=O)C(n2cncn2)C(c2c(F)cccc2Cl)C1 (configuration not stated) | 1.3%
CSCCC(NC(=O)c1ccco1)C(=O)OCC(=O)Nc1ncc(Cl)c(C)c1Cl (configuration not stated) | 14.7%
COc1cc(/C=C(/C#N)c2ccc(C)cc2)ccc1Oc1ccc([N+](=O)[O-])cn1 | -0.7%
c1ccc(Sc2cnc3ccccc3n2)cc1 | -0.3%
CC1=Nc2cccc3cccc(c23)N1 | 2.9%
CC1Cc2ccccc2N1C(=O)CSc1nc2cc3c(cc2cc1C#N)OCO3 (configuration not stated) | 3.7%
CCCC(=O)Nc1cccc(-c2nc3cc(C)c(C)cc3o2)c1 | -1.8%
O=C(c1ccc(N2CCNCC2)cc1)c1cccnc1 | -3.4%
CCOC(=O)C1CCCN(C/C(O)=C(\C#N)c2nc(-c3ccc(Cl)cc3)cs2)C1 (configuration not stated) | 0%
O=c1[nH][nH]c2nc(C(F)(F)F)cc(C(F)(F)F)c12 | -9.8%
COc1ccc(S(=O)(=O)Cc2ccc(C(=O)N3CCc4ccccc4C3)o2)cc1 | 9.8%
COc1ccc2nc(SCC(=O)/C(C#N)=C(\C)N)[nH]c2c1 | -14.3%
O=C(C[n+]1ccc(C(=O)N/N=C/c2ccc(OCc3ccccc3)cc2)cc1)c1ccccc1 | 46.7%
O=C(COC(=O)c1ccccc1)NCc1ccco1 | 40.9%
CC1(C)OC(=O)C(=CNn2cnc3ccccc3c2=O)C(=O)O1 | -2.6%

SMILES | displacement
Cc1nn(C)cc1CNC(=O)c1cccc(Cl)c1 | 3.4%
CC(C)Cn1c(N2CCN(C(=O)c3cccs3)CC2)nc2ccccc21 | -1.5%
CCOC(=O)CNC(=O)c1c2c(nc3ccccc13)CCCC2 | 7.2%
c1coc(-c2nc(-c3ccco3)c(-c3ccco3)nc2-c2ccco2)c1 | 43.1%
CC(=O)c1c(COC(=O)c2ccco2)nc2ccccc2[n+]1[O-] | 68.3% (active)
Cn1nnnc1SCCNCc1ccccc1F | 1.2%
Cc1ccc(-c2nc3s/c(=C\c4ccco4)c(=O)n3n2)cc1 | -14.4%
Cc1cc(C)n(-c2ccc(C(=O)Nc3ccc4c(c3)OCO4)cc2)n1 | -4.8%
Cc1ccc2c(c1C)NC(C)CC2C (configuration not stated) | -4.5%
Cc1nnc(NC(=O)Cc2cccs2)s1 | 40.2%
COc1ccc(C(=O)c2coc3ccc(O)c(CN4CCCCC4)c23)cc1 | -2.5%
O=C(C[n+]1ccc(C(=O)N/N=C/c2ccc(Br)cc2)cc1)c1ccccc1 | 43.2%
Cc1ccc2oc(-c3cccc(NC(=O)c4ccc(Br)o4)c3)nc2c1 | -23.6%
O=C(c1ccc(=O)oc1)N1CCOCC1 | -16.5%
Cc1cc(C)c(C)c(S(=O)(=O)NCC(=O)O)c1C | 2.8%
CCCCC(=O)Nc1ccc(NC(=O)CCCC)nc1 | -8.6%
Cc1nc2sc3c(c2c(=O)[nH]1)CCC3 | -1.1%
CCn1c(Cn2nnc(-c3ccccc3)n2)nnc1SCC(=O)Nc1ccc(N(C)C)cc1 | 4.2%
CCc1ccc(NC(=O)c2noc3c2CCCCC3)cc1 | -3%
CCOC(=O)C1CCN(C(C(=O)Nc2ccc3c(c2)OCCO3)c2ccccc2)CC1 (configuration not stated) | -3.4%
COc1ccc(CCNc2nc3c(c(=O)n(C)c(=O)n3C)n2C)cc1OC | 8.6%
CCc1nnc(NC(=O)c2cnccn2)s1 | -1%

— PubChem BioAssay AID748 (Sanford-Burnham Center for Chemical Genomics, 2007)
